Test results from PubChem BioAssay AID1851 (National Center for Advancing Translational Sciences (NCATS), 2009).
Values joined by “and” are separate entries in the source; they are usually repeats but may differ in a detail not shown here. Equal entries are not always repeated. Screen size: about 16,000 compounds; about 2,600 (16%) were called active. About 20% were inconclusive and are not listed. Only a sample is shown. A number with no mark means an inactive call. Calls come from the whole dose curve; as a rule, active = well fitted curve in the direction sought with a large enough effect; inconclusive = small, poorly fitted or top-dose-only effect, or effect the other way; inactive = no such curve, though single readings can be large or run the other way. Peptide text beside a SMILES is read from it. * marks the point of attachment. Cbz = O=C(OCc1ccccc1)*

molecular target: Cytochrome P450 2D6 (Homo sapiens) (UniProt P10635); assay: Cytochrome panel assay with activity outcomes; settings: recombinant CYP, pro-luciferin dealkylation, luminescence, p450-cyp2d6; series mostly up to 57.1 µM
% is set by controls: 0 for no effect and ±100 for the full control effect.

Cytochrome P450 2D6 (Homo sapiens), sequence (P10635 whole entry, looked up): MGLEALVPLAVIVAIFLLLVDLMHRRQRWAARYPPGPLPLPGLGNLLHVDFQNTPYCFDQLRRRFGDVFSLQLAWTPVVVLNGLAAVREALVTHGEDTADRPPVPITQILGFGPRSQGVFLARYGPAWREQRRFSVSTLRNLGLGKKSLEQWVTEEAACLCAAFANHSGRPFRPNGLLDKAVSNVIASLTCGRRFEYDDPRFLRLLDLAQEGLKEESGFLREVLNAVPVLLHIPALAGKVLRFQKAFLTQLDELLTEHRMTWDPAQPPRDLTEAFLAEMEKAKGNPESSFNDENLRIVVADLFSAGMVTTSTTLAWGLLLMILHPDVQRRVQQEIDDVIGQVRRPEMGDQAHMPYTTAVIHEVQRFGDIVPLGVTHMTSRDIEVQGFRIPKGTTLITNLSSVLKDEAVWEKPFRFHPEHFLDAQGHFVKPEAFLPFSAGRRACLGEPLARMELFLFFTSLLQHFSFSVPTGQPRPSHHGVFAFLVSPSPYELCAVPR

| Compound | AC50 | activity, negative = inhibition |
| --- | --- | --- |
| Cc1sc(NC(=O)C2C3CCC(O3)C2C(=O)O)c(C(=O)OC(C)C)c1-c1ccc(Cl)cc1 (stereo unspecified) | inactive |  |
| CC(=O)Nc1ccc(-c2cc(-c3ccc(NC(C)=O)cc3)nc(-c3ccccc3)n2)cc1 | inactive |  |
| CCN(CC)S(=O)(=O)N1CCC(C(=O)NCc2ccc(C)cc2)CC1 | inactive |  |
| COc1cc(/C=N/NC(=O)c2ccncc2)ccc1OC(=O)c1ccc([N+](=O)[O-])cc1 | inactive |  |
| N[C@@H](CSCc1ccc(I)cc1)C(=O)O |  | 3.9% [at 11.4 µM] |
| O=S(=O)(c1ccccc1)N1CCC[C@@]2(CCN(Cc3nccs3)C2)C1 | 2.51 µM (active) |  |
| COC(=O)CCC(NC(=O)OCc1ccccc1)C(=O)NC(CC(C)C)C(=O)OC (stereo unspecified) (Cbz-Glu(OMe)-Leu-OMe; configuration not given here) | inactive |  |
| COc1ccccc1CNCc1cccs1 | 0.794 µM (active) |  |
| O=C(Nc1ccc(Cl)c(C(F)(F)F)c1)C1CCCN(S(=O)(=O)c2cnc[nH]2)C1 (stereo unspecified) | 3.98 µM (active) |  |
| CCc1cc2c(NCCO)ncnc2s1 | inactive |  |
| O=S(=O)(c1ccccc1)N1CCC2(CC1)CN(c1ncccn1)C2 | inactive |  |
| CCOC(=O)c1c(C)nc2sc3c(=O)n(-c4ccc(C)cc4)cnc3c2c1-c1ccc(OC)cc1 | inactive |  |
| CCN(CC)CCCNC(=O)CC1Sc2ccccc2NC1=O (stereo unspecified) | 5.01 µM (active) |  |
| COc1ccc(S(=O)(=O)N2CC3CCCN3c3ccc(C(F)(F)F)cc32)cc1 (stereo unspecified) | inactive |  |
| Cc1nc2ncnn2c(C)c1CCC(=O)NCc1ccccc1 | inactive |  |
| Cc1cc(NC(=O)c2ccccc2Cl)c(C(C)C)cc1O | inactive |  |
| CCOC(=O)CCc1c(C)nc2ncnn2c1C | inactive |  |
| COC(=O)[C@H]1C[C@@H]1[C@H](NC(=O)OCc1ccccc1)c1ccccc1 | inactive |  |
| N[C@H](C(=O)N[C@@H]1C(=O)N2C(C(=O)O)=C(Cl)CS[C@@H]12)c1ccccc1 | inactive |  |
| CCOC(=O)/C(C#N)=C\c1ccc(OCC(=O)Nc2ccc(C)cc2C)c(OC)c1 | inactive |  |
| OC[C@H]1NC[C@H](O)[C@@H](O)[C@H]1O | inactive |  |
| COc1ccc(OC)c(NC(=O)C(CC(=O)O)NCc2ccco2)c1 (stereo unspecified) | inactive |  |
| O=[N+]([O-])c1ccc([C@@H](Nc2ccccc2)c2ccc3cccnc3c2O)cc1 |  | -2.01% [at 11.4 µM] |
| C/C(=N/NC(=O)c1ccc(C)s1)c1cccc(NC(=O)COc2ccc(Cl)cc2C)c1 | inactive |  |
| CC(=O)OC[C@H]1O[C@@H](O/N=C(\C)CCN2CCCc3nc(C)c(C)cc32)[C@H](OC(C)=O)[C@@H](OC(C)=O)[C@H]1OC(C)=O | 3.16 µM (active) |  |
| CC(C)(C)c1ccc(S(=O)(=O)/C=C\C#N)cc1 | inactive |  |

| Compound | AC50 | activity, negative = inhibition |
| --- | --- | --- |
| O=C(O)C(Cl)(c1ccccc1)c1ccccc1 |  | 6.11% [at 11.4 µM] |
| CC(=O)c1cc2ccccc2oc1=O | inactive |  |
| NCCCCCc1nnc(SCc2ccc(Cl)cc2Cl)o1 | 1.41 µM (active) |  |
| Cc1ccc(CN2CC34C=CC(O3)C(C(=O)NCc3ccco3)C4C2=O)cc1 (stereo unspecified) | inactive |  |
| Cc1ccccc1-c1cncnc1NCc1cccnc1 | 15.8 µM (active) |  |
| O=C(O)Cc1cc(Cl)ccc1O |  | 16.8% [at 11.4 µM] |
| CC(=O)c1cnc2c(C(=O)O)cnn2c1C | inactive |  |
| CC(C)=CCC/C(C)=C/CO/N=C1/C[C@@H](O)[C@@H](O)[C@@H]2[C@@H]3C(=O)N(C4CCCCC4)C(=O)[C@H]3CC[C@@H]12 |  | 2.55% [at 11.4 µM] |
| C[n+]1cccc(CNC(=O)/C=N/O)c1 | inactive |  |
| C[C@@H](N=C(N)N)C(=O)O |  | 9.93% [at 11.4 µM] |
| COc1ccc2c(c1)-c1ccccc1S(=O)(=O)N2C | inactive |  |
| Nc1cccc2cc(S(=O)(=O)Nc3ccc(C(=O)O)cc3)ccc12 |  | 4.25% [at 11.4 µM] |
| Cc1ccccc1-c1nc(-c2ccc(NC(=O)c3cccs3)cc2)no1 | inactive |  |
| COC(=O)[C@H](C)[C@H]1C[C@]1(C)[C@H](NC(=O)OCc1ccccc1)c1ccccc1 | inactive |  |
| CCc1ccc(N(C(=O)c2csnn2)C(C(=O)NCc2ccccc2)c2ccco2)cc1 (stereo unspecified) | inactive |  |
| Nc1nc(-c2cc(-c3cccc4ccccc34)nc(N)n2)cc(-c2cccc3ccccc23)n1 |  | -0.19% [at 11.4 µM] |
| CS(=O)(=O)c1nc(-c2ccccc2)cc(-c2ccccc2)c1C#N | inactive |  |
| CCCCNCCOCCSc1ccc(Cl)cc1 | 1.58 µM (active) |  |
| O=C(c1cccc(F)c1)N1CCC2(CC1)CN(c1ccc(-c3ccccc3)cc1)C2 | inactive |  |
| Cc1cccc(C)c1NC(=O)CN1CCN(CCCC(c2ccc(F)cc2)c2ccc(F)cc2)CC1 | 5.01 µM (active) |  |
| NC(=O)C1(N2CCCCC2)CCN(C(=S)Nc2ccc(Cl)cc2)CC1 | inactive |  |
| O=C(c1ccncc1)N1CCC2(CC1)CN(c1ccc(-c3ccccc3)cc1)C2 | inactive |  |
| N=C(N)SCCc1cnc[nH]1 | 25.1 µM (active) and 6.31 µM (active) |  |
| COC(=O)c1c(-c2ccccc2)csc1NC(=O)CSc1ncnc2sc(C)c(C)c12 | inactive |  |
| NN(CC(=O)O)CC(=O)O |  | -0.968% [at 11.4 µM] |
| FC(F)(F)c1nnc2c(Sc3ccccc3)nc3ccc(Cl)cc3n12 | inactive |  |

| Compound | AC50 | activity, negative = inhibition |
| --- | --- | --- |
| CN1CCC(=C2c3ccccc3CCc3sccc32)CC1 | 1.26 µM (active) |  |
| O=[N+]([O-])C(/C=C(\Cl)[N+](=O)[O-])=C1N(Cc2ccc(Cl)nc2)CCN1Cc1ccc(Cl)nc1 | 15.8 µM (active) |  |
| C[C@@H](CSC(=N)N)C(N)=O |  | 4.14% [at 11.4 µM] |
| CCC(CC)C(=O)Nc1c2cnn(-c3ccccc3)c2nc(=O)n1-c1ccccc1 | inactive |  |
| O=C(Nc1ccc(Nc2ccc3c(c2)C(=O)c2ccccc2C3=O)c2c1C(=O)c1ccccc1C2=O)c1ccccc1 |  | -5.75% [at 11.4 µM] |
| O=C(N1CCOCC1)N1CCN(c2ccccc2)CC1 | inactive |  |
| CCCCN(c1ccccc1)c1ncnc2c1cnn2C |  | -12.5% [at 11.4 µM] |
| CS(=O)(=O)Nc1cccc(-c2ccc3ncnc(NC4CCNCC4)c3c2)c1 | inactive |  |
| Cc1ncc(CO)c(CO)c1O |  | -5.06% [at 25.6 µM] |
| CC(C)Cn1cnc2c(SCc3ccccn3)nc(N)nc21 |  | 6.1% [at 11.4 µM] |
| COc1ccc(CNc2ncncc2-c2ccccc2OC)c(OC)c1 | 12.6 µM (active) |  |
| N#CCCn1c(=O)c(-c2cc(F)cc(F)c2)nc2cnc(OCc3ccccc3)nc21 | inactive |  |
| COC(=O)c1sccc1NC(=O)c1cc(-c2cc(C)ccc2C)nc2ccccc12 | inactive |  |
| N#Cc1c(NC(=O)C2CC(c3ccccc3Cl)=NO2)sc2c1CCC2 (stereo unspecified) | inactive |  |
| CCCCCCC1CC(C)(/C(C)=N/NC(N)=O)OC1=O (stereo unspecified) | inactive |  |
| Cc1ccc(NC(=O)c2ccc(NCC3CCCO3)c([N+](=O)[O-])c2)cc1Cl (stereo unspecified) | inactive |  |
| O=C(Nc1ccc(F)cc1F)c1cccn1-c1ncc(C(F)(F)F)cc1Cl | inactive |  |
| COc1ccccc1N1CCN(CCCCN2C(=O)CCC2=O)CC1 | inactive |  |
| CCn1c(=N)c(S(=O)(=O)c2ccc(F)cc2)cc2c(=O)n3ccccc3nc21 | 0.794 µM (active) |  |
| COc1ccc(C(=O)N2CCC3(CCCN(Cc4ccccc4)C3)CC2)cc1 | 7.94 µM (active) |  |
| N#CC(c1ccccn1)(c1ncc(C(F)(F)F)cc1Cl)N1CCOCC1 (stereo unspecified) | inactive |  |
| O=C(Nc1ccccc1Cl)c1ccn[nH]1 | inactive |  |
| CCc1cc(C(=O)OC)c(NC(=O)CCCC(=O)O)s1 | inactive |  |
| O=C(OC1CCN(c2ncc(C(F)(F)F)cc2Cl)CC1)c1cccc(C(F)(F)F)c1 | inactive |  |
| O=C1CC(N2CCOCC2)C(=O)N1c1cccc(Cl)c1 (stereo unspecified) | inactive |  |
| O=C(O)C1(Nc2ccc(Cl)cc2)CCCC1 |  | 7.94% [at 11.4 µM] |

| Compound | AC50 | activity, negative = inhibition |
| --- | --- | --- |
| c1c[nH]c(CN2CCN(Cc3ncc[nH]3)CC2)n1 |  | -3.74% [at 11.4 µM] |
| Cc1cc(C(=O)NNC(=S)NC(C)c2ccccc2)c2ccccc2n1 (stereo unspecified) | inactive |  |
| N[C@@H](C(=O)O)[C@H](CC(=O)O)c1ccc(Cl)cc1 | 2.51 µM (active) |  |
| CCCCN(CCCC)CCCOC(=O)c1ccc(N)cc1 | 0.00631 µM (active) |  |
| Cc1ccccc1-n1c(=O)cc(N2CC(C)OC(C)C2)[nH]c1=O (stereo unspecified) | inactive |  |
| Cc1ccc(N(C(=O)c2csnn2)C(C(=O)NC(C)(C)C)c2cccs2)cc1 (stereo unspecified) | inactive |  |
| O=C1[C@H]2O[C@@H]2[C@@H](O)[C@H]2[C@H]1CCn1c(=O)n(Cc3cc4c(cc3Cl)OCO4)c(=O)n12 |  | -11.5% [at 11.4 µM] |
| CC(=O)c1cccc(NC(=O)Oc2ccccc2)c1 | inactive |  |
| CCN1C(=O)c2cccc3c(NC(=O)c4cccc(N5C(=O)CCC5=O)c4)ccc1c23 | inactive |  |
| O=S(=O)(c1ccc(Cl)cc1)c1cnc(-c2cccnc2)nc1-c1ccccc1 | inactive |  |
| O=C(Nc1ccccc1)c1cc(-c2ccccc2Cl)no1 | inactive |  |
| COc1ccc(CCNC(=O)COC(=O)c2cnc(C)cn2)cc1 | inactive |  |
| CCCn1c2c(c(O)c(C(=O)NCc3ccccc3)c1=O)CCCC2 | 10 µM (active) |  |
| COc1ccccc1C(=O)NC(=S)N1CCCc2ccccc21 | inactive |  |
| CC(=O)OC[C@@H]1O[C@@H](O/N=C2/C[C@@H](O)[C@@H](O)[C@@H]3[C@@H]4C(=O)N(Cc5ccc6c(c5)OCO6)C(=O)[C@H]4CC[C@H]23)[C@H](OC(C)=O)[C@H](OC(C)=O)[C@@H]1OC(C)=O | 3.16 µM (active) |  |
| O=C(c1cccc(F)c1)N1CCC2(CC1)CCN(c1ccccc1)CC2 | inactive |  |
| CCCNS(=O)(=O)c1ccc(OCC(=O)OC)cc1 | inactive |  |
| Cc1cc(N2CCN(C)CC2)n2nc(-c3ccc(Cl)cc3)nc2n1 |  | 15% [at 11.4 µM] |
| CN(Cc1ccco1)c1nc(-c2ccc3c(c2)OCO3)nc2ccccc12 | 10 µM (active) |  |
| C[C@@H](CN(C)C)CN1c2ccccc2CCc2ccccc21 | 12.6 µM (active) and 5.01 µM (active) |  |
| Cn1c(SCC(=O)c2ccc3c(c2)Cc2ccccc2-3)nnc1-c1ccccc1 | inactive |  |
| Cc1ccc(S(=O)(=O)NNc2ccccc2)cc1 | 7.94 µM (active) |  |
| Cc1ccc(OCC(=O)Nc2ccc(Cl)cc2)c(-n2nc3ccccc3n2)c1 | inactive |  |
